These results are taken from ChEMBL document CHEMBL3433997, “St. Jude Leishmania screening dataset” (2016).

What all share (type): functional
The target of assay [1] is Solute carrier family 2, facilitated glucose transporter member 1 (Homo sapiens) (UniProt P11166). As to the kind of experiment: ST_JUDE_LEISH: Cytotoxicity at 2uM final concentration against transgenic Leishmania Mexicana promastigotes LmGLUT1 that are glucose transport deficient and complemented with the human glucose transporter GLUT1. Activity is measured by DNA content using SYBR green in vitro.

The target of assay [2] is Hexose transporter 1 (Plasmodium falciparum) (UniProt O97467). Kind of assay: ST_JUDE_LEISH: Cytotoxicity at 2uM final concentration against transgenic Leishmania Mexicana promastigotes LmPfHT that are glucose transport deficient and complemented with the Plasmodium falciparum hexose transporter. Activity is measured by DNA content using SYBR green in vitro.
Assay [3] has as its target Glucose transporter (Leishmania mexicana) (UniProt O61059). Kind of assay: ST_JUDE_LEISH: Cytotoxicity at 2uM final concentration against transgenic Leishmania Mexicana promastigotes LmGT2 that are glucose transport deficient and complemented with the L. Mexicana glucose transporter 2. Activity is measured by DNA content using SYBR green in vitro.

Solute carrier family 2, facilitated glucose transporter member 1 (Homo sapiens), sequence (P11166 whole entry): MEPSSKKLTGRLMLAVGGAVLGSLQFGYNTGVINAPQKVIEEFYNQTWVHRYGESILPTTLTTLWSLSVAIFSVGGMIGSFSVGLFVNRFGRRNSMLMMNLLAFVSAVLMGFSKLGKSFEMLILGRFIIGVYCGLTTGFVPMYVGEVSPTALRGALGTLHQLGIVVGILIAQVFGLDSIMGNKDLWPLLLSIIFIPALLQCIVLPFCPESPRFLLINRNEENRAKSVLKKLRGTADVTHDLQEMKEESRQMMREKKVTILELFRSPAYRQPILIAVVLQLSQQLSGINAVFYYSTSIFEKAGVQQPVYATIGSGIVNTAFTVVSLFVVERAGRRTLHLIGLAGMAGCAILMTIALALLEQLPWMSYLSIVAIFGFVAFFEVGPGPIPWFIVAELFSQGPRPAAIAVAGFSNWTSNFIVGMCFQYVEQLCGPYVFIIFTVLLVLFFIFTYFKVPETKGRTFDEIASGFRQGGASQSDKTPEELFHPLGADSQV

Usually inhibition stands for the relative decrease from the control value, in per cent. Turning to `O=[N+]([O-])c1ccc(C=NNc2nc(Nc3ccccc3)nc(Nc3ccccc3)n2)o1`, the inhibition is 13.4% in assay [1], 18.9% in assay [2] and 2.58% in assay [3].

With `CCc1nc(N)nc(N)c1-c1ccc2c(c1)CCCC2`, the inhibition in assay [1] came out at 2.54%; in assay [2] it was 3.35%; in assay [3] it was 2%.

As to `CCCCCCN(C(=O)OCc1ccccc1)C1CCN(C(=O)OC(C)(C)C)CC1C(=O)OCC` (stereo not given), the inhibition in assay [1] was determined as 7.92%; in assay [2] it was 6.27%; in assay [3] it was 7.27%.

For the molecule `CN(CCCCNC(=O)c1ccc(-c2ccccc2)cc1)C1CCc2c(O)cccc2C1` (stereo not given), the inhibition in assay [1] came out at 2.79%; in assay [2] it was 2.13%; in assay [3], 1.18%.

In the case of `COc1ccc2nccc(N3CCC(CCNCc4ccc5c(n4)NC(=O)CS5)CC3)c2n1`, the inhibition in assay [1] amounted to 4.06%; in assay [2], 4.8%; in assay [3] it was 7.97%.

As for `N#Cc1cccc(NC(=O)Nc2cccc(-c3cccc(-c4nc5cc(F)ccc5[nH]4)c3)c2)c1`, the values for the inhibition in assay [1], in assay [2] and in assay [3] were 9.7%, 7.87% and 8.96%, respectively.

In the case of `CCc1cn2c3c(cc(C(=O)N[C@@H](Cc4ccccc4)[C@H](O)CN[C@@H](C)CC)cc13)N(C)S(=O)(=O)CC2`, the inhibition in assay [1] was 0.43%; in assay [2], 2.23%; in assay [3], -0.58%.

For `Cc1cc(C)c(-c2n[nH]c3c2C(c2cccc(Cl)c2)N(Cc2ccco2)C3=O)c(O)c1` (stereo not given), the inhibition turned out to be 1.7% in assay [1], 5.35% in assay [2] and 1.37% in assay [3].

For `CC(=O)Oc1c(C2CCN(CCCCNC(=O)c3ccc(NC(=O)c4ccc(Cl)cc4)cc3)CC2)ccc2c1CCCC2`, the inhibition in assay [1] amounted to 4.86%; in assay [2], 6.32%; in assay [3], 3.9%.

In the case of `Cc1cc(N(C)C)nc(Nc2ccc(NC(=O)c3ccc(Br)o3)cc2)n1`, the inhibition in assay [1] worked out at 7.73%; in assay [2], 9.85%; in assay [3], 3.96%.

Consider `COc1cccc(C(=O)Nc2nc3c(s2)CCN(Cc2ccccc2N2CCNCC2)CC3)c1`, for which the inhibition in assay [1] came to 12.3%; in assay [2] it was 13.7%; in assay [3], 10.7%.

For the molecule `COc1ccc2nc(C)cc(Nc3ccc(Oc4ccc(Cl)cc4)c(Cl)c3)c2c1`, the inhibition is 7.89% in assay [1], 6.68% in assay [2] and 2.63% in assay [3].

As for `N#Cc1cncc(-c2nc3c(N4CCCC(N)C4)cccc3n2CCNCc2ccccc2)c1` (stereo not given), the results for the inhibition in assay [1], in assay [2] and in assay [3] were 6.64%, 5.11% and 8.87%, respectively.

In the case of `COc1ccc2nccc([C@@H](O)CN3CCC(NCc4ccc5sc(=O)[nH]c5c4)CC3)c2c1`, the inhibition in assay [1] came to 1.84%; in assay [2] it was 5.11%; in assay [3] it was 1.2%.

Turning to `NCCCNc1nc(Nc2ccc(C(F)(F)F)cc2F)c2c(=O)[nH]ccc2n1`, the inhibition in assay [1] was 3.4%; in assay [2], 3.63%; in assay [3] it was 0.74%.

On to `CC(C)(C)NS(=O)(=O)c1cc(C(=O)N2CCC(CCN3CCC(C(=O)c4ccc(F)cc4)CC3)(c3cccc(F)c3)CC2)c(Cl)cc1F`, for which the figures for the inhibition in assay [1], in assay [2] and in assay [3] were 7.28%, 9.1% and 5.52%, respectively.

As for `CCC(CSC1CCCCC1)N(C)CCN(C)C(CC)CSC1CCCCC1` (stereo not given), the inhibition was found to be 7.39% in assay [1], 36.7% in assay [2] and 4.54% in assay [3].

On to `Cc1cc(N2CCN(C)CC2)nc2ccc(NC(=O)Cc3cccc(C(F)(F)F)c3)cc12`, for which the inhibition amounted to 2.34% in assay [1], 1.8% in assay [2] and 5.56% in assay [3].

In the case of `COc1cc(Nc2nccn3c(-c4ccsc4)cnc23)cc(OC)c1OC`, the inhibition in assay [1] amounted to 7.63%; in assay [2], 5.81%; in assay [3], 4.31%.

On to `C=CCNC(CCCCC)c1ccc(OCCOc2ccc(C(CCCCC)NCC=C)cc2)cc1` (stereo not given), for which the values for the inhibition in assay [1], in assay [2] and in assay [3] were 0.79%, 11.9% and 3.03%, respectively.

As to `CC1(C)N=C(N)N=C(N)N1c1cccc(Cl)c1`, the inhibition in assay [1] was 0.67%; in assay [2] it was -0.19%; in assay [3], 2.95%.

For `CC(=O)N1N=C(c2ccc(F)cc2)Sc2c1nc(C1CCCCC1)n2C(C)=O`, the inhibition in assay [1] was 8.37%; in assay [2], 6.09%; in assay [3] it was 7.07%.

As to `Cc1ccc(CNC(=O)[C@H](Cc2ccccc2)Nc2cc(C)nc(NCCc3ccc(F)cc3)n2)cc1`, the inhibition was 5.47% in assay [1], 4.28% in assay [2] and 10.6% in assay [3].

With `CCN(CC)C(=O)c1cccc(C=Cc2ccc(-c3c(C)[nH]c(C)c(Cl)c3=O)cc2)c1`, the inhibition in assay [1] is 2.65%; in assay [2], 2.83%; in assay [3], 1.56%.

For `CN(CCN1CCC(c2c[nH]c3ccccc23)CC1)c1ccc(-c2nc3cc(Cl)c(Cl)cc3[nH]2)cc1`, the results for the inhibition in assay [1], in assay [2] and in assay [3] were 2.04%, 0.16% and 0.74%, respectively.

In the case of `N=C(N)Nc1ccc(Cc2ccc(NC(=N)N)cc2)cc1`, the inhibition in assay [1] is -0.68%; in assay [2], -0.57%; in assay [3], 0.58%.

As to `Fc1cccc2sc(Nc3nc(-c4ccccn4)cs3)nc12`, the inhibition in assay [1] is 1.42%; in assay [2], 0.63%; in assay [3], -5.6%.

With `CC(C)(CNC(=O)[C@@H]1CCCN(CCOc2ccc(F)c(F)c2)C1)c1nc(-c2ccc(Cl)c(O)c2)c(-c2ccncc2)[nH]1`, the inhibition in assay [1] is 0.3%; in assay [2], -0.12%; in assay [3] it was 1.28%.

In the case of `CN(C)CCCN1C(=O)c2[nH]nc(-c3ccc(Cl)cc3O)c2C1c1ccc(Cl)cc1` (stereo not given), the figures for the inhibition in assay [1], in assay [2] and in assay [3] were 0.82%, 0.66% and 1.69%, respectively.

On to `CN(C)CCN(C)Cc1ccc(-c2ccc(NC(=O)c3ccc(Cl)cc3)cc2)cc1`, for which the inhibition turned out to be 21.2% in assay [1], 11.3% in assay [2] and 7.17% in assay [3].

Turning to `CC(C)(C(=O)Nc1ccc(C2CCC(NCC3CC3)CC2)c(Cl)c1)c1ccc(C(F)(F)F)cc1` (stereo not given), the inhibition is 0.29% in assay [1], 0.31% in assay [2] and -0.91% in assay [3].

Turning to `COc1ccc(CN(C)Cc2ccc(NC(=O)c3cccc4c(=O)c5cccc(C)c5[nH]c34)cc2)cc1OC`, the values for the inhibition in assay [1], in assay [2] and in assay [3] were 4.59%, 11.6% and 0.44%, respectively.

Regarding `O=C(NCCCN1CCOCC1)c1ccc(-c2cccc(NC(=O)c3ccc(Cl)c(Cl)c3)c2)cc1`, the inhibition was 2.04% in assay [1], 1.79% in assay [2] and -0.88% in assay [3].

Regarding `N#Cc1ccc(N[C@@H](CC2CCCCC2)C(=O)NCc2cc(F)c(F)cc2F)c2ccccc12`, the inhibition in assay [1] was found to be 13%; in assay [2] it was 14.1%; in assay [3], 12%.

With `CC[C@H]1CN(C/C=C/c2ccc(OC)cc2)CC[C@H]1CCCc1ccnc2ccc(O)cc12`, the values for the inhibition in assay [1], in assay [2] and in assay [3] were 2.15%, 2% and 1.51%, respectively.
